Test results reported in ChEMBL document CHEMBL3988442, “University of Dundee, Small-Polar-MMV Screening Library” (2021).
For some of these results: Results with a measured potency or affinity are listed apart.

Tests used:
Design in all cases: scale not given: direction of the effect not stated beside the values
[1] = molecular target: Protein translocase subunit SecA (Escherichia coli (strain K12)) (UniProt P10408); assay: Assay to Identify E. coli SecA ATPase Inhibitors; type: functional; settings: 30 µM
Chain of Protein translocase subunit SecA (Escherichia coli (strain K12)) (P10408 whole entry): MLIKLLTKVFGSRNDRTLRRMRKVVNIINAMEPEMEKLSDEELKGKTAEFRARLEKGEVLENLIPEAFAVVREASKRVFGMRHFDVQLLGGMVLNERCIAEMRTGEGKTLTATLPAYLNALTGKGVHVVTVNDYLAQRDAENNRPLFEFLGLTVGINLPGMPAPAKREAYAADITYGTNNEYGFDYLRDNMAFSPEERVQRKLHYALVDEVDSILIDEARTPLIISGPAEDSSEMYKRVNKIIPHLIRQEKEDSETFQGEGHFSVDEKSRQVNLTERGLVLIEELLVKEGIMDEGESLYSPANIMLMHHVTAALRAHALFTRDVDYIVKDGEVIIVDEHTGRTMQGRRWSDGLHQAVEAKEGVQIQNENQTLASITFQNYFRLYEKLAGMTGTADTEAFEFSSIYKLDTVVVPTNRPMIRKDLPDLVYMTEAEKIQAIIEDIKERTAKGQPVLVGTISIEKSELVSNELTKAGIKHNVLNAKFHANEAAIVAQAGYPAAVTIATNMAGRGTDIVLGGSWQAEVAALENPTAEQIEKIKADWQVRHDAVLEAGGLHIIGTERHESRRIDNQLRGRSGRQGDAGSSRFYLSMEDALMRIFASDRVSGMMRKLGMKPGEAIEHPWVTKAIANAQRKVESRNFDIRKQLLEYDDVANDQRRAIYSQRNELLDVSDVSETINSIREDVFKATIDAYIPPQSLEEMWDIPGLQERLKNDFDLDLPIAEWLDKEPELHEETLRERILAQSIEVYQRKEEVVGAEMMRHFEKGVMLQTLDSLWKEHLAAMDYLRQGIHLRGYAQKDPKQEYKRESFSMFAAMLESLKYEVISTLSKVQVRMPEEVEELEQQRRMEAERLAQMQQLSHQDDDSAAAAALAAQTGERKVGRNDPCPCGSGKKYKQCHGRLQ

[2] = molecular target: T1, Ubiquitin-activating enzyme e1, putative (Leishmania donovani (strain BPK282A1)) (UniProt E9BSI1); assay: Leishmania donovani Ubiquitin Activating Enzyme (LdE1); type: functional; settings: 30 µM
T1 sequence (whole entry): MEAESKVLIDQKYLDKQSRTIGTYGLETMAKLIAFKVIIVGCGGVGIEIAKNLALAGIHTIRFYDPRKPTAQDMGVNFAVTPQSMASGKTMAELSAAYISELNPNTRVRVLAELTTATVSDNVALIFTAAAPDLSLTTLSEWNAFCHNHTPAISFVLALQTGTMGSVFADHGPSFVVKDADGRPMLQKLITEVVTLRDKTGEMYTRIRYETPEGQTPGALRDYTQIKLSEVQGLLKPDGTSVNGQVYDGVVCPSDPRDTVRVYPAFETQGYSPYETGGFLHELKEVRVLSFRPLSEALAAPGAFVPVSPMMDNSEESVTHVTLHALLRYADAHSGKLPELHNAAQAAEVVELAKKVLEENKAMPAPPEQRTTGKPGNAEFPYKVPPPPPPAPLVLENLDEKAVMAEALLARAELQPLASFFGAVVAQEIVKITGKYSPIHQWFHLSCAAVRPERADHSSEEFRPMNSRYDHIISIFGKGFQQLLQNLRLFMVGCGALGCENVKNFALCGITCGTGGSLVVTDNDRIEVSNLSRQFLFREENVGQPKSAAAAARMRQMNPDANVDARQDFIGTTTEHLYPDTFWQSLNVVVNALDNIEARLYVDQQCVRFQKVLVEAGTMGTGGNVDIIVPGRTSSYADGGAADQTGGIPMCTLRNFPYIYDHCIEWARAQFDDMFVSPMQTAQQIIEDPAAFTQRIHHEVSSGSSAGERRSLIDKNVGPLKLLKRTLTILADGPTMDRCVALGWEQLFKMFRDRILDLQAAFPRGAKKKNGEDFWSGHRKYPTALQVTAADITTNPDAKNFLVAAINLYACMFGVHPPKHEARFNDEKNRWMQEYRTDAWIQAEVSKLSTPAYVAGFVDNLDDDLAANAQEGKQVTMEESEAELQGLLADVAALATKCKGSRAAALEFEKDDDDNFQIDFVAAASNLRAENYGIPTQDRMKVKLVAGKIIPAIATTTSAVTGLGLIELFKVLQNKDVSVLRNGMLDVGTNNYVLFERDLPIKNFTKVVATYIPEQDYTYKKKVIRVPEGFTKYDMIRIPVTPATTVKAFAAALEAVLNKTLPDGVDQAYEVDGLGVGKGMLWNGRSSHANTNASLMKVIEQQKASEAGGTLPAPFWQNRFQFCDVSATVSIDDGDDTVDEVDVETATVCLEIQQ

[3] = molecular target: AMP-activated protein kinase, AMPK (Homo sapiens) (UniProt P54646+O43741+P54619+Q9UGJ0+Q9Y478+Q13131+Q9UGI9); assay: AMP-dependent Kinase enzyme assay. An in vitro enzyme assay that detects ADP turnover that is directly proportional to AMPK activity. This uses naive AMPK that is activated during the assay with MK-8722; type: functional; settings: 30 µM
[4] = molecular target: Sialic acid-binding Ig-like lectin 9 (Homo sapiens) (UniProt Q9Y336); assay: Hs-Siglec9 ALPHAscreen SOP 20170721; settings: 10 µM
Chain of Sialic acid-binding Ig-like lectin 9 (Homo sapiens) (Q9Y336 whole entry): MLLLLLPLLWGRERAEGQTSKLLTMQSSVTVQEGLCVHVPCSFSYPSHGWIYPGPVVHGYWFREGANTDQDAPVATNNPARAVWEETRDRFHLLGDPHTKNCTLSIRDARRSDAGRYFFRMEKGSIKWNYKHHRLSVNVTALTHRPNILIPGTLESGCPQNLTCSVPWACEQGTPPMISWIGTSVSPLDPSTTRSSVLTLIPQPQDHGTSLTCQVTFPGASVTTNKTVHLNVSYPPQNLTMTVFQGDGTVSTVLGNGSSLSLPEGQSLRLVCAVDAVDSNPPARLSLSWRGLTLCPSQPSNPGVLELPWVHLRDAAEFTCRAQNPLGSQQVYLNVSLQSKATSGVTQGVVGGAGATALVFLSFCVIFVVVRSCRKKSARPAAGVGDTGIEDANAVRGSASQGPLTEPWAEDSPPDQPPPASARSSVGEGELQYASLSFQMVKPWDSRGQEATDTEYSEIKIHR

Trypanosoma cruzi = assay: Trypanosoma cruzi phosphomannomutase and mannose-1-phosphate guanylyltransferase assay; type: functional; settings: 10 µM
[5] = molecular target: T2, Arginase-2, mitochondrial (Homo sapiens) (UniProt P78540); assay: in vitro enzyme assay to detect the production of urea directly proportional to the activity of Arginase II; type: functional; settings: 33.3 µM; further: in the data most compounds retested in dose-response had high values
T2 sequence (whole entry): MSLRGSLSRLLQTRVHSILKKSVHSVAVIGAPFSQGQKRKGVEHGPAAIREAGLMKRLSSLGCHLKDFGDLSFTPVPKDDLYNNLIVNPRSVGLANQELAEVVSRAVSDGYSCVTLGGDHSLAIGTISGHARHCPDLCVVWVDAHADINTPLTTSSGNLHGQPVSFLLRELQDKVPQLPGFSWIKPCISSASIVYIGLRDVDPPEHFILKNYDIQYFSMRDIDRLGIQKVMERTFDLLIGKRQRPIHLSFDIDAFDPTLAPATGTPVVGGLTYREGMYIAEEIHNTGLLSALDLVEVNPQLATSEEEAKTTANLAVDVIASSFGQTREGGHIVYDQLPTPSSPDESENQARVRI

[6] = molecular target: T3, Proteasome subunit beta (Trypanosoma cruzi) (UniProt O96673); assay: Trypanosoma cruzi proteasome chymotrypsin-like activity (TcProtChymo) assay.; further: in the data most compounds retested in dose-response had high values; type: functional; settings: 9.37 µM
T3 sequence (whole entry): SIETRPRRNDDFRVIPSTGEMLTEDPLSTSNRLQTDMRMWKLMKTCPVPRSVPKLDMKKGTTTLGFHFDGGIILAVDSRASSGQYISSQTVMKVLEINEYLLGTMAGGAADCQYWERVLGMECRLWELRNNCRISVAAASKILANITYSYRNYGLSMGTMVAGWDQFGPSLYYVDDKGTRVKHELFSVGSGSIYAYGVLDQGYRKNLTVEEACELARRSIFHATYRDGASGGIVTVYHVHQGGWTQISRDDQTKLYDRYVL

Homo sapiens = species: Homo sapiens; assay: To identify inhibition of the IFN signalling (Jak-Stat) pathway via expression of an eGFP reporter gene under the control of an IFN-stimulated response element (ISRE) containing MxA promoter.; type: functional; settings: 30 µM
[7] = molecular target: T4, Tyrosyl-tRNA synthetase, putative (Trypanosoma cruzi (strain CL Brener)) (UniProt Q4DSP6); assay: Trypanosoma cruzi tyrosyl tRNA synthetase (TcYRS) _High Tyrosine SOP; type: functional; settings: 30 µM; further: in the data most compounds retested in dose-response had high values
T4 sequence (whole entry): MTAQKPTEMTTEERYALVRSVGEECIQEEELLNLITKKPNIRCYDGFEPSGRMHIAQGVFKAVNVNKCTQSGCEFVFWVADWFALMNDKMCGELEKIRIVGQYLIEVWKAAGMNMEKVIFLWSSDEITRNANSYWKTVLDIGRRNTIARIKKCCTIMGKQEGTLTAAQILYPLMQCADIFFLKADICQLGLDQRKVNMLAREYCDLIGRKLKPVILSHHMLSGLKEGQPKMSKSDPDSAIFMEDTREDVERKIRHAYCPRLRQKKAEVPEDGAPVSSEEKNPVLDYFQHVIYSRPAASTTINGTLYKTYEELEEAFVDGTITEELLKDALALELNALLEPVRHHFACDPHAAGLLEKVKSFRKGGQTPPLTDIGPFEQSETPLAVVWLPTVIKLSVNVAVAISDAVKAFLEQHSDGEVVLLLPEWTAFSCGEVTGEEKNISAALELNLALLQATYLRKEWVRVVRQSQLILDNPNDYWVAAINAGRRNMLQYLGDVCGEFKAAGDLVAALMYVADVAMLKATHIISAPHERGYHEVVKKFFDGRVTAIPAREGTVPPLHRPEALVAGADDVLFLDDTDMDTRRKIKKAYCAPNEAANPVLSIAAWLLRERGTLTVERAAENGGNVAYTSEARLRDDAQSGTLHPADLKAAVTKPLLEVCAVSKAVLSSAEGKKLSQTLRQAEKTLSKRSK

[8] = molecular target: T4, Tyrosyl-tRNA synthetase, putative (Trypanosoma cruzi (strain CL Brener)); assay: Trypanosoma cruzi tyrosyl tRNA synthetase (TcYRS) SOP; type: functional; settings: 30 µM
[9] = molecular target: Chromo domain-containing protein 1 (Saccharomyces cerevisiae (strain ATCC 204508 / S288c) (Baker's yeast)) (UniProt P32657); assay: ScCHD-1 Enzyme Inhibition Assay; type: functional; settings: 30 µM; further: in the data most compounds retested in dose-response had high values
Chain of Chromo domain-containing protein 1 (Saccharomyces cerevisiae (strain ATCC 204508 / S288c) (Baker's yeast)) (P32657 whole entry, the tested form may be a part): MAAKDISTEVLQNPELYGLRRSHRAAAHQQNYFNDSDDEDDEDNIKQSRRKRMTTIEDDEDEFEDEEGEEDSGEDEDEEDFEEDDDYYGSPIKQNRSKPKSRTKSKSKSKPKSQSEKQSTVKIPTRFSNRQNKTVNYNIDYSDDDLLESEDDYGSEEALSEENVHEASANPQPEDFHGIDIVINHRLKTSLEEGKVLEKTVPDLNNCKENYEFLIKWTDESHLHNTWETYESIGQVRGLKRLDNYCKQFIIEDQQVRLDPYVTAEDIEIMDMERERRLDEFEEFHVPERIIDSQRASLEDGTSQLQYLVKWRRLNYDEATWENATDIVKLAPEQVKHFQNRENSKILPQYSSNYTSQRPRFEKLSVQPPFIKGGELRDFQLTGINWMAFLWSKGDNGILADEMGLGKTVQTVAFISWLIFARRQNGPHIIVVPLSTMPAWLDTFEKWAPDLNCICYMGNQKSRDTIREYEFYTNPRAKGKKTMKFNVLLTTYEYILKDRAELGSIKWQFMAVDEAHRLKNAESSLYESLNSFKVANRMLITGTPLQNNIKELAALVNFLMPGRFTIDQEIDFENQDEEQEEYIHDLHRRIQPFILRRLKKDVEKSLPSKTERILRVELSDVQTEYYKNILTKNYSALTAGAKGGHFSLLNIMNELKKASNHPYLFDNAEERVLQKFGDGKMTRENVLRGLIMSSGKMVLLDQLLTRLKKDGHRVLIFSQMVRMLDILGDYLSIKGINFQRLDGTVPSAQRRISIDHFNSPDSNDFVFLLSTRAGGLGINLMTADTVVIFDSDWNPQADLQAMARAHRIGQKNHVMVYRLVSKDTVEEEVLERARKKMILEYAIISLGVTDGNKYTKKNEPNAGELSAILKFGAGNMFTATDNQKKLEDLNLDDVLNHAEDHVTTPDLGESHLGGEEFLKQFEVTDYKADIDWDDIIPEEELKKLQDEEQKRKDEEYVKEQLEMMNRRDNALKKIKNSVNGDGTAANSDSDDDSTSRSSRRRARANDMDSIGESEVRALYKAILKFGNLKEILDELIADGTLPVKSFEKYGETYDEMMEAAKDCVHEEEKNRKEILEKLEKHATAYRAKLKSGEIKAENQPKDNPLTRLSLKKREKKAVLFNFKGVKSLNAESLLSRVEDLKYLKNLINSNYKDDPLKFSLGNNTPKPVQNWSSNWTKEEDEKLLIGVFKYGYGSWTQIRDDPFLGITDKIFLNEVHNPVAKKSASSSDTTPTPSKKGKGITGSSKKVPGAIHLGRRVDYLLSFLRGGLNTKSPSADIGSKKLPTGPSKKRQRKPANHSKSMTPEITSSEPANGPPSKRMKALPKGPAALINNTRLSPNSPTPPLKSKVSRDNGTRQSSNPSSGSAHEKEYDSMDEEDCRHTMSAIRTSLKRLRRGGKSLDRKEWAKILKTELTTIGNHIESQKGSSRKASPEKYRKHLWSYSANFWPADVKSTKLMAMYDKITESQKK

Row | SMILES | Percent Effect [1] [%] | Percent Effect [2] [%] | Percent Effect [3] [%] | Percent Effect [4] [%] | Percent Effect (Trypanosoma cruzi) [%] | Percent Effect [5] [%] | Percent Effect [6] [%] | Percent Effect (Homo sapiens) [%] | Percent Effect [7] [%] | Percent Effect [8] [%] | Percent Effect [9] [%]
1 | CSCc1cccc(S(=O)(=O)N2CCSCC2)c1 | -2.31 | -1.33 | 0.956 | 1.81 | -4.91 | -4.05 | 8.87 | 4.39 | -16.9 | -2.56 | -9.22
2 | Cc1cccc(-n2cc(C(=O)N3CCCC(n4ccnc4)C3)nn2)c1 (stereo not given) | -3.01 | 15.6 | 7.1 | -13.5 | -5.58 | -3.16 | 14.6 | 21.7 | 1.91 | 11.8 | -17.4
3 | CC(=O)N(Cc1ncc(C(C)C)o1)C1CCN(Cc2nccn2C)C1 (stereo not given) | -2.57 | 13.5 | -4.73 | 4.8 | 3.25 | -1.29 | 14.4 | -11.4 | 10.9 | 28.1 | -1.74
4 | CN(C)C[C@H]1OC[C@@H]2CCN(C(=O)c3ccco3)C[C@@H]21 | -8.17 | -2.7 | -0.601 | -7.74 | -3.23 | 0.248 | -0.0858 | 11.6 | 1.07 | 3.7 | 0.795
5 | CCc1cnc(CN(C(C)=O)C2CCN(CCS(C)(=O)=O)C2)o1 (stereo not given) | -2.33 | 6.94 | -4.16 | 16.1 | 0.291 | 9.27 | 13.3 | 10.7 | 4.21 | 10.3 | -8.92
6 | O=C(c1ccoc1)N1CC[C@H]2OCC[C@@]2(COc2ncccc2F)C1 | -6.18 | 18.9 | -5.57 | 25.4 | 3.23 | 2.73 | 6.78 | -2.11 | 4.3 | 21 | -7.11
7 | Clc1cc(CN2CCCC2Cn2cncn2)c2ncccc2c1 (stereo not given) | -4.67 | 2.7 | -1.32 | -0.586 | -2.88 | -12.4 | 3.95 | -0.129 | 2.97 | 6.1 | -2.39
8 | COc1ccccc1OCc1cc(C(=O)N2CCN[C@H](C)C2)n[nH]1 | -4.07 | 8.11 | -4.98 | 25.9 | 4.63 | 2.38 | 27.4 | 3.54 | 1.59 | 12.2 | -8.49
9 | O=C(NCc1cccc2cccnc12)N1CCC(n2cncn2)CC1 | -2.83 | 6.33 | 9.77 | 5.48 | -5.03 | 2.37 | -0.515 | 12.1 | 9.38 | 7.59 | -4.9
10 | CC1CCCN(C(=O)c2csc(S(N)(=O)=O)c2)CC1 (stereo not given) | -6.52 | 2.7 | 1.27 | -1.52 | -6.75 | 0.248 | -0.944 | -3.67 | 4.3 | 6.17 | -0.416
11 | O=C(c1ccncc1F)N1CCN(CC2CC2)c2ncccc2C1 | -8.25 | -1.33 | 4.65 | -2.72 | -9.63 | -14.6 | 10.2 | -11 | -6.35 | -10.3 | -9.4
12 | Cc1nc(C)n(CC2CCCN2CCCc2ccccc2)n1 (stereo not given) | -1.6 | -11 | -0.4 | 3.43 | 1.96 | 1.82 | 7.1 | -8.87 | 8.6 | 5 | -1.02
13 | Cc1cccc(N2CCC(NC(=O)CCCc3cccs3)CC2)n1 | -3.35 | 11 | 0.158 | 5.32 | 5.49 | 6.82 | 9.94 | 4.54 | 5.38 | 12.5 | 2.88
14 | c1ccc(OC[C@]23COC[C@H]2CN(c2ncccn2)C3)nc1 | 0.189 | 8 | 1.07 | 5.7 | 6.37 | -59.3 | 12.7 | -4.34 | 3.12 | 17.5 | -8.1
15 | CN(Cc1ccc(C#N)cc1)Cc1noc(C(C)(C)C)n1 | -3.57 | 0 | -1.73 | 0.255 | -0.885 | 2.76 | 3 | 8.86 | -1.07 | -1.24 | 2.69
16 | CN(Cc1ccco1)Cc1ccccc1CNC(=O)c1ccc[nH]1 | 0.847 | -10.8 | -0.911 | 10 | 2.32 | 14.3 | 9.31 | 19.5 | 3.7 | 12.2 | -4.76
17 | Cc1nc(CN2CCC3(CCCN(Cc4cnn(C)c4)C3)C2=O)cs1 (stereo not given) | 2.6 | 10.7 | -6.96 | 4.34 | -5.79 | -57.2 | 10.3 | -6.36 | 3.12 | 10 | -5.7
18 | O=C(c1nc(-c2ccc3cc[nH]c3c2)no1)N1CCCC1 | -4.98 | -12 | 2.17 | 2.62 | 5.11 | -3.7 | 11.7 | -6.53 | 0 | -2.56 | -3.18
19 | CC(C)(C)n1cc(C(=O)N2CCCN(Cc3cccs3)CC2)cn1 | -1.01 | 5.26 | 3.41 | 2.97 | -3.57 | 3.45 | 9.19 | 14.5 | 1.47 | 9.76 | -2.3
20 | NC(=O)C(CNC(=O)Cc1ccc(F)cc1)Cc1ccc(F)cc1 (stereo not given) | -4.48 | 2.63 | -46.9 | -3.44 | -4.19 | 0 | 11.4 | 19.6 | 0 | 0 | -3.68
